Screens: PubChem BioAssay, Johns Hopkins Ion Channel Center
Sampled rows, rich in hits. Any-hit rate of the full collection: about 2.4%.
CHT block: inhibitors of human choline transporter CHT; CHT-expressing cells, membrane potential dye, choline response; hits give low values; B-score at 10 µM; AID 488975, 2010; High affinity choline transporter 1 (Homo sapiens), Q9GZV3; 310,000 tested, 0.86% active;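 active = B-score over 3 SD under the library average, and starting fluorescence ratio not unusually high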;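 also: choline stimulus applied at its EC90 after an EC20 pre-addition; B-score computed on integrated fluorescence ratio after choline addition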
ANO1 activ: TMEM16A chloride channel activators or potentiators, primary screen, cell-based, HTS. Anoctamin-1 (Mus musculus), Q8BHY3. B-score at 10 µM. 340,000 tested, 0.3% active. AID 623877, 2012. HEK293 TMEM16A/YFP-H148Q/I152L, iodide quench fluorescence; hits give low values;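 active = fluorescence-ratio B-score plate-corrected deviation score at least 3 library SD below zero, with starting fluorescence score within 5 deviations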;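 also: channel opened by trigger with iodide after compound preincubation; score built on the fluorescence ratio of max minus min over baseline; more negative score means more quench and so TMEM16A activation or potentiation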
Target sequence (Q8BHY3 whole entry, looked up): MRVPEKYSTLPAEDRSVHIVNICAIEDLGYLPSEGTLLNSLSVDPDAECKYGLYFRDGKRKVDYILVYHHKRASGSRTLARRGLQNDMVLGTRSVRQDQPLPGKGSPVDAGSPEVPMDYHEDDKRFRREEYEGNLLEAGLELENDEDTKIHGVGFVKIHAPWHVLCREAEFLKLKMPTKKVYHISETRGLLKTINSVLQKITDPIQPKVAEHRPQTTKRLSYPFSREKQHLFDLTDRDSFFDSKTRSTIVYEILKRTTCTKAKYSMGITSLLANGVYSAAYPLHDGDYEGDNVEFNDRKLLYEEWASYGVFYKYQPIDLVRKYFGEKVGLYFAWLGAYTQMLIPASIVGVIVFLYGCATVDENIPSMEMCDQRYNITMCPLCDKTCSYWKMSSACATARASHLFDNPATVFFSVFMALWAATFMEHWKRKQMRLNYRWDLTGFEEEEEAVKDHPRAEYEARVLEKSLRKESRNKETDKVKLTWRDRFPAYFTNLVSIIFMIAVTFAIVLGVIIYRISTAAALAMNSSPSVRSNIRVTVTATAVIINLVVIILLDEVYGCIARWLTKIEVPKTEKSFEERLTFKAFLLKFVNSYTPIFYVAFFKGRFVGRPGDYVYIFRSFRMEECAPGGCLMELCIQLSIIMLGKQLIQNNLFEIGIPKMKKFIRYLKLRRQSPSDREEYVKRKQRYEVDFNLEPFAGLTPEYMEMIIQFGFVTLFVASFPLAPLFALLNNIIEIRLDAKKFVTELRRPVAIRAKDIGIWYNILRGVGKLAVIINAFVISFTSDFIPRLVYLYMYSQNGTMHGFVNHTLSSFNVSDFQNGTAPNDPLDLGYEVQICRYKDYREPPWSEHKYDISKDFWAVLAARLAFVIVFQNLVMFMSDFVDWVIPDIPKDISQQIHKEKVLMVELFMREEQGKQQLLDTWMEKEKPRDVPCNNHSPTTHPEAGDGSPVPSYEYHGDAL
CHT allo act: CHT positive allosteric modulators, primary screen, cell-based, membrane potential dye, choline EC20. B-score at 10 µM. 310,000 tested, 0.49% active. AID 488977, 2010. High affinity choline transporter 1 (Homo sapiens), Q9GZV3. CHT-expressing cells; hits give high values; LV-AA mutant CHT in HEK293 cells;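 active = initial fluorescence not abnormally high and integrated response B-score, plate-corrected, over 3 SD above library mean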
ANO1 block: TMEM16A chloride channel inhibitors, primary screen, cell-based, HTS | AID 588511, 2011 | HEK293 TMEM16A/YFP iodide influx fluorescence, ionomycin | 310,000 tested, 1.2% active | normalized B-score (activity score, 25-100; higher = stronger inhibition) at 10 µM | Anoctamin-1 (Mus musculus), Q8BHY3;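 active = ratio plate-corrected score three or more library SD toward inhibition, starting fluorescence score within five deviations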;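 also: score derived from kinetic fluorescence span divided by baseline fluorescence per well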
CHT inh conf: CHT inhibitors, confirmation, cell-based, membrane potential dye, duplicate. shares compounds with CHT block. CHT-expressing cells, choline membrane potential dye; LV-to-AA substituted CHT, HEK293 cells. CHT activity remaining % of control (hits give low values), % at 10 µM. 2,400 tested, 70% active. AID 493221, 2011;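 active = choline transporter activity left, mean of duplicates at 10 µM, below buffer-only control mean minus 3 SD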;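 also: depolarization triggered by choline at its EC90 following an EC20 pre-addition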
HEK293 CHT ctr: membrane potential effects in parental HEK293, counter-screen for CHT inhibitor project, cell-based, membrane potential dye; shares compounds with CHT block; choline response; active = decrease or increase beyond buffer ±3SD; membrane potential ratio readout (active if shifted either direction beyond buffer ±3SD; no single direction) at 10 µM; 2,400 tested, 4% active;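 also: parental cells lack the transporter so any hit is non-specific; ratio is peak minus trough fluorescence over baseline after EC90 choline challenge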
Of the large screens only hits and unclear results are named; the others gave an inactive call (follow-up assays come after a bar, where shown).

N#C/C(=C(/O)CCl)c1nc(-c2ccccc2)cs1	CHT block -8.4 | CHT inh conf -32% | HEK293 CHT ctr inactive
O=C(CN(Cc1ccccc1)S(=O)(=O)c1ccc(Cl)cc1)NCC1CCCO1 (stereo not given)	none
CSCCC(NC(=O)c1ccccc1Cl)C(=O)N1CC(C)OC(C)C1 (stereo not given)	none (no result: CHT block, CHT allo act, ANO1 block)
CN(C)CCCN(C(=O)c1ccco1)c1nc2c(F)cc(F)cc2s1	none
CCOP(=O)(OCC)C(NC(=O)Nc1c(C)cc(C)cc1C)c1ccccc1 (stereo not given)	CHT block -6 | CHT inh conf inactive | HEK293 CHT ctr inactive
c1ccc(N2CCN(Cc3ccnc4ccccc34)CC2)cc1	CHT block -11 | CHT inh conf inactive | HEK293 CHT ctr inactive
CCCCn1c(SCn2nnc3ccccc3c2=O)nc2cc(S(N)(=O)=O)ccc21	CHT block -6.2 | CHT inh conf 49% | HEK293 CHT ctr inactive
COc1ccccc1NC1=NC(CO)(CO)CS1	none
COc1ccc2sc(N(CCN(C)C)C(=O)/C=C/c3cccs3)nc2c1	none
CC(=O)c1cnc(SCc2ccc(Cl)cc2)nc1C	none
CC(C)Sc1nc2c(c(=O)[nH]1)C(c1cccs1)C1=C(CC(C)(C)CC1=O)N2 (stereo not given)	CHT block -5.8 | CHT inh conf inactive | HEK293 CHT ctr inactive
c1ccc(CCN2CCN(c3ncnc4c3cnn4-c3ccccc3)CC2)cc1	CHT block -5.3 | CHT inh conf 34% | HEK293 CHT ctr inactive
O=C(NNC(=O)c1cccc(S(=O)(=O)N2CCN(c3ccccc3)CC2)c1)c1ccc(Cl)cc1	CHT block -5.4 | CHT inh conf inactive | HEK293 CHT ctr inactive
CCCC(=O)Nc1c(-c2cccc(C)c2)c(=O)c2ccccc2n1C	none
Clc1ncc(CN2CCN(c3ccccc3)CC2)s1	none
CC(C)CC(=O)Nc1ccccc1N1CCN(C(=O)c2ccccc2)CC1	CHT block -5.1 | CHT inh conf inactive | HEK293 CHT ctr inactive
CC(C)COc1nc2ccccc2nc1N1CCN(C)CC1	CHT block -6 | CHT inh conf 41% | HEK293 CHT ctr inactive
NC(=O)C1(NC(=O)[C@@H]2CC3(CC(c4cccc(NC(=O)c5cc([N+](=O)[O-])cc([N+](=O)[O-])c5)c4)=NO3)CN2C(=O)c2ccccc2)CC1 (stereo not given in full)	none
COc1cccc(NC(=O)CN(C)C(C)C(=O)NC(=O)NC2CCCCC2)c1 (stereo not given)	none (no result: CHT block, CHT allo act, ANO1 block)
CCOC(=O)c1[nH]c(C)c(C(=O)N2CCc3ccccc32)c1C	CHT block -6 | CHT inh conf inactive | HEK293 CHT ctr 2.4
CCOc1ccccc1NC(=O)CSc1nc2ccccc2nc1N1CCCC1	CHT block -5.5 | CHT inh conf inactive | HEK293 CHT ctr inactive
O=C(c1cccc(Oc2ccc([N+](=O)[O-])cc2Cl)c1)N1CCCCC1	CHT block -7.4 | CHT inh conf 48% | HEK293 CHT ctr inactive
CCOC(=O)C1=C(C)NC(C)=C(C(=O)OC)C1c1ccco1 (stereo not given)	none
CCCCC(C(=O)NC(C)(C)C)N(Cc1ccco1)C(=O)c1snc(C(N)=O)c1N (stereo not given)	none
O=C(CSc1ccc(-c2nc3ccccc3[nH]2)cn1)Nc1ccc(S(=O)(=O)NC2CC2)cc1	CHT block -5.7 | CHT inh conf inactive | HEK293 CHT ctr inactive
CC(C)OC(=O)c1cccc(-c2ccc(C=O)o2)c1	CHT block -5.2 | CHT inh conf 56% | HEK293 CHT ctr inactive
CCc1c(C)nc2ncnn2c1NCCc1ccc(Cl)cc1	CHT block -5.2 | CHT inh conf 63% | HEK293 CHT ctr inactive
CCCc1ccc(OCc2ccc(C(=O)O)o2)c(OC)c1	none
NC(N)=N/N=C/c1ccc(Cl)c(Cl)c1	CHT block -5.4 | CHT inh conf 41% | HEK293 CHT ctr inactive
COc1ccc(S(=O)(=O)Nc2ccccc2-c2nnn(CC(=O)Nc3ccccc3OC)n2)cc1	none
COc1cccc(N2CCN(C(=O)c3ccc(CS(=O)Cc4ccc(C)cc4)o3)CC2)c1 (stereo not given)	none
CC1CCCC(C)N1CCCNC(=O)c1ccc2c(c1)NC(=O)c1ccccc1S2 (stereo not given)	CHT block -5.2 | CHT inh conf 40% | HEK293 CHT ctr inactive
Cc1ccc(NC(=O)CC2NCCN(Cc3ccccc3)C2=O)cc1 (stereo not given)	none
C#CCOCCOCCOCCNc1nc(N2CCN(C(=O)CCCCCCCCCCNC(=O)Cn3cc(C[C@@H](C)O)nn3)CC2)nc(N2CCN(C(=O)CCCCCCCCCCNC(=O)[C@H](CCCCN)n3cc(CCCC(=O)O)nn3)CC2)n1	none
O=C(O)CC1=C(Nc2ccccc2)C(=O)N(c2ccccc2)C1c1ccc(F)cc1 (stereo not given)	CHT block -6.4 | CHT inh conf 32% | HEK293 CHT ctr inactive
COc1cc(C)c(C(C)C)cc1S(=O)(=O)N1CCOCC1	none
Cc1cc(C)c2c(=O)c(C#N)coc2c1	none
COc1ccc(CNC(=O)[C@H](C)NC(=O)N2CCn3c2nc2ccccc23)cc1	CHT block -6 | CHT inh conf 47% | HEK293 CHT ctr inactive
COc1ccc(C/C(O)=C(\C#N)c2nc3ccccc3s2)cc1	CHT block -5, ANO1 block 100 | CHT inh conf 55% | HEK293 CHT ctr inactive
CCOC(=O)C1=C(CC)OC(N)=C(C#N)C1c1cc(OC)ccc1OC (stereo not given)	CHT block -13 | CHT inh conf inactive | HEK293 CHT ctr inactive
COc1ccccc1Sc1nc(-c2ccccn2)ncc1OC	none
CC(O)(CS(=O)(=O)Cc1ccc(Cl)cc1)C(=O)Nc1cccc(C(F)(F)F)c1 (stereo not given)	none
O=c1c2ccccc2[nH]c(=S)n1CCN1CCCC1	CHT block -7 | CHT inh conf 21% | HEK293 CHT ctr inactive
O=C(c1cccnc1)N1CCN(Cc2ccc3c(c2)OCO3)CC1	none
COCCN(C(=O)CCC(=O)Nc1cc(C)on1)C(C(=O)NC(C)(C)C)c1cccc(OC)c1OC (stereo not given)	CHT block -5.8 | CHT inh conf inactive | HEK293 CHT ctr inactive
Cn1ncc2c(N3CCC(Cc4ccccc4)CC3)ncnc21	CHT block -6.6 | CHT inh conf 66% | HEK293 CHT ctr inactive
CCn1c(SCC(=O)c2ccc(NS(=O)(=O)c3ccccc3)cc2)nnc1-c1cccs1	none
